# Data taken from PubChem BioAssay.
# A number with no mark means an inactive call. For some assays here: Entries with a potency or affinity are not part of this list. Calls of active or inactive are those of the source. Unless noted, the rule behind the calls is not given here.
# Key:
# [1] = antimalarial activity against Dd2 strain (AID 2302;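 active = growth inhibition above 50% at the single 2 µM test dose, taken to imply half-maximal potency below 2 µM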;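 note: 0% = DMSO untreated growth and 100% = chloroquine plus artemisinin killed control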); details: P. falciparum Dd2 in RBCs, LDH growth readout, 72 h; at 2 µM; hits give high values
# [2] = human hepatoma cell viability loss – ATP luminescence, cytotoxicity control for P. falciparum antimalarial project, primary screen (AID 2303;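 active = inhibition above 50%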;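 note: 0% = DMSO wells and 100% = digitonin-killed cells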); details: HepG2 viability, 24-48 h, at 10 µM, hits give high values
# [3] = target: L-lactate dehydrogenase (Plasmodium falciparum (isolate CDC / Honduras)) (UniProt Q27743); test: PfLDH activity inhibition – cell lysate, 3D7 strain, counter-screen for P. falciparum growth inhibition project (AID 2304);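 note: 0% = vehicle and 100% = reference inhibitor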; details: P. falciparum 3D7 crude extract, LDH APAD/NBT absorbance; at 2 µM; hits give high values
# [4] = inhibition of 3D7 malaria parasite growth – strain 3D7 (AID 2306);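 note: 0% = DMSO wells and 100% = chloroquine plus artemisinin control wells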; details: P. falciparum 3D7 erythrocytic growth, LDH absorbance, 72 h; at 2 µM; hits give high values
# [5] = target: Calcium-dependent protein kinase 1 (Plasmodium falciparum (isolate 3D7)) (UniProt P62344); test: PfCDPK1 kinase inhibitors, biochemical, TCAMS library (AID 1159585; cut-off not given, nearly all actives have IC50 up to about 0.98 µM;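 note: inhibitors leave more ATP so luminescence rises with inhibition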); details: recombinant PfCDPK1, Kinase-Glo ATP depletion luminescence
# [6] = target: Plasmodium falciparum protein kinase 6 (PK6, PF3D7_1337100) (UniProt Q8IDW1); test: PfPK6 kinase inhibitors, biochemical, TCAMS library (AID 1159586); details: recombinant PfPK6, Kinase-Glo ATP depletion luminescence
# [7] = target: Protein kinase 7 (PK7), Plasmodium falciparum 3D7 (PF3D7_0213400) (UniProt Q7YTF7); test: inhibition of Plasmodium PK7 catalytic activity – biochemical, TCAMS antimalarial set, Kinase-Glo luminescence (AID 1159587); details: recombinant PfPK7, Kinase-Glo ATP depletion luminescence
# [8] = target: Calcium-dependent protein kinase 4 (Plasmodium falciparum (isolate 3D7)) (UniProt Q8IBS5); test: PfCDPK4 kinase inhibitors, biochemical, TCAMS library (AID 1159588; cut-off not given, nearly all actives have IC50 up to about 0.91 µM); details: recombinant PfCDPK4, Kinase-Glo ATP depletion luminescence
# Calcium-dependent protein kinase 4 (Plasmodium falciparum (isolate 3D7)), sequence (Q8IBS5 whole entry, looked up): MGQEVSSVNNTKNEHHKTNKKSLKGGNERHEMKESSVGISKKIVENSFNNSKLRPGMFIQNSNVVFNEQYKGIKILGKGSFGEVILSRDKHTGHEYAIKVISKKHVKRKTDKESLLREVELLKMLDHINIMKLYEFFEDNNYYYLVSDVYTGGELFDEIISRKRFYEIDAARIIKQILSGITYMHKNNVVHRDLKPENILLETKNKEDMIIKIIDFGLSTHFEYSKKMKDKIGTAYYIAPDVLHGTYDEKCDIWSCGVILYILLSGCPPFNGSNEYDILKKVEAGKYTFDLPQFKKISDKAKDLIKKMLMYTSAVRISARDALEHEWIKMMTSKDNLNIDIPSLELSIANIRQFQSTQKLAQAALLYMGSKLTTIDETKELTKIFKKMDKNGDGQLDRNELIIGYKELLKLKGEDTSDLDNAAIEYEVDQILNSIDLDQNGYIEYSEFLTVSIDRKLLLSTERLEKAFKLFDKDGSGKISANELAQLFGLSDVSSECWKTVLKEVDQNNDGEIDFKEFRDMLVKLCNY
# Calcium-dependent protein kinase 1 (Plasmodium falciparum (isolate 3D7)), sequence (P62344 whole entry, looked up): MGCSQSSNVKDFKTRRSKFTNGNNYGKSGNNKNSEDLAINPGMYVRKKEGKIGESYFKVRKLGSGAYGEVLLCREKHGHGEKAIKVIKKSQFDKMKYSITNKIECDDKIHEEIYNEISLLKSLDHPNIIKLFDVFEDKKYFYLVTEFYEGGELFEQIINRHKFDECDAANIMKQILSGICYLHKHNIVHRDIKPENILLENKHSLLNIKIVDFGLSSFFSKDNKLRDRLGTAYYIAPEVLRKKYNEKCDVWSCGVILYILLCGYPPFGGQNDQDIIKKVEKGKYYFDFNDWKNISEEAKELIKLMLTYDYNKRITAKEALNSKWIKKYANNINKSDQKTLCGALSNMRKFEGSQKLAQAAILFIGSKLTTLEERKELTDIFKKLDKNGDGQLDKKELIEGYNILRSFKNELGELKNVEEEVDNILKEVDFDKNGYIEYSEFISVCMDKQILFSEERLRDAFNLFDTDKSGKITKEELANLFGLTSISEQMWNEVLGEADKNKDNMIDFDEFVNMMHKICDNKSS
# Plasmodium falciparum protein kinase 6 (PK6, PF3D7_1337100), sequence (Q8IDW1 1-305): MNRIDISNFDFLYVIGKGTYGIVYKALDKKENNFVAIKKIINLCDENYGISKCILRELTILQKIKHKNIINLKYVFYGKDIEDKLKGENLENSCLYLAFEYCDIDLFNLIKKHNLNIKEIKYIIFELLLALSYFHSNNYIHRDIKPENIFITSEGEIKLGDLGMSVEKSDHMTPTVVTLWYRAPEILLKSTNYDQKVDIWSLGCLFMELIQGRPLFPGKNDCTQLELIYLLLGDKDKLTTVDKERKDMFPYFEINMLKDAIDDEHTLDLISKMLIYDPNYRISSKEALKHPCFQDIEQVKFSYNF
# Protein kinase 7 (PK7), Plasmodium falciparum 3D7 (PF3D7_0213400), sequence (Q7YTF7 1-343): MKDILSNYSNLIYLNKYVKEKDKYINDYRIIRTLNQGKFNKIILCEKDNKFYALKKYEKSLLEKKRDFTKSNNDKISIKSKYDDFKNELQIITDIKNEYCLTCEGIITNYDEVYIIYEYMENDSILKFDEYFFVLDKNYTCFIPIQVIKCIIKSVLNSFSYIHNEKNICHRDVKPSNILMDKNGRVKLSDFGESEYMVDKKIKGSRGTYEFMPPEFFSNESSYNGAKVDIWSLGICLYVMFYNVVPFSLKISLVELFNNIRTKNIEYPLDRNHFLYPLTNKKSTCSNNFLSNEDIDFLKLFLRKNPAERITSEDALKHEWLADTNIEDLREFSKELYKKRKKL
# L-lactate dehydrogenase (Plasmodium falciparum (isolate CDC / Honduras)), sequence (Q27743 whole entry, looked up): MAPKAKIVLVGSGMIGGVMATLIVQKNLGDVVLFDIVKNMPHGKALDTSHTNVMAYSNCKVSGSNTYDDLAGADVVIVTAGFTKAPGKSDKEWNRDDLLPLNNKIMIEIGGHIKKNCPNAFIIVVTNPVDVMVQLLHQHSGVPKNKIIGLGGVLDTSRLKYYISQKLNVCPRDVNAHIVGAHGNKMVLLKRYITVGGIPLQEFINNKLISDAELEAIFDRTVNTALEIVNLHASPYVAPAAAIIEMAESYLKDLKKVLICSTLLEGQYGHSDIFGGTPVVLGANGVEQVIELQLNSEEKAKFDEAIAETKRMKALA
SMILES,growth inhibition [1],inhibition [2],inhibition [3] [%],growth inhibition [4],outcome [5],outcome [6],outcome [7],outcome [8]
CC1CCC2(CC1)N=C(N)N=C(N)N2OCCCCCCCCO (stereo unspecified),87% (active),2%,-4,96% (active),inactive,inactive,inactive,inactive
O=C(Nc1ccc(Cl)cc1)c1ccc(S(=O)(=O)NCC2CCN(CC3CCCCC3)CC2)cc1,8%,40%,-2,93% (active),inactive,inactive,inactive,inactive
CCN(CC)CC(O)c1cc(-c2ccc(OC)cc2)nc2cc(Cl)ccc12 (stereo unspecified),98% (active),12%,-10,99% (active),inactive,inactive,inactive,inactive
COc1ccc2nc(-c3cc(-c4ccc(NC(=O)CN5CCOCC5)cc4)cnc3N)[nH]c2c1,72% (active),52% (active),-4,100% (active),inactive,inactive,inactive,inactive
COc1ccc2cc(C=NNc3nc4ccccc4[nH]3)c(Cl)nc2c1,90% (active),2%,-2,100% (active),inactive,inactive,inactive,inactive
C=CCN1C(=O)c2[nH]nc(-c3cc(C)c(C)cc3O)c2C1c1cccc(Br)c1 (stereo unspecified),82% (active),-14%,-3,90% (active),inactive,inactive,inactive,inactive
Cc1[nH]c(C)c(-c2ccc(-c3cc(C(F)(F)F)cc(C(F)(F)F)c3)nc2)c(=O)c1Br,96% (active),18%,0,98% (active),inactive,inactive,inactive,inactive
CC(C)CNCc1ccc(-c2ccc(CN(CCCN3CCN(C)CC3)C(=O)/C=C/c3ccccc3)cc2)cc1,93% (active),57% (active),3,99% (active),inactive,inactive,inactive,inactive
CC(=O)Oc1cc(C(=O)Nc2ccc(Cl)cc2)cc2ccccc12,47%,16%,-3,88% (active),inactive,inactive,inactive,inactive
COc1ccc(-c2csc3ncnc(Cl)c23)cc1OC,84% (active),-25%,4,93% (active),inactive,inactive,inactive,inactive
FC(F)(F)c1ccc2nc(-c3ccc(-c4ccc(CNCCN5CCNCC5)cc4)cc3)[nH]c2c1,74% (active),13%,-4,92% (active),inactive,inactive,inactive,inactive
Oc1c(C(Nc2nc3ccccc3s2)c2ccc(OC(F)F)cc2)ccc2cccnc12 (stereo unspecified),85% (active),62% (active),4,92% (active),inactive,inactive,inactive,inactive
C[C@H]1CN(Cc2cccc(-c3cc(CNC(=O)c4cccc(CC5CCN(C)CC5)c4)ccc3F)c2)CCN1C,99% (active),42%,2,101% (active),inactive,inactive,inactive,inactive
CCc1ccc(-n2c(=O)c3cccnc3n2CC(=O)NC2CCCC2)cc1,27%,-1%,-7,98% (active),inactive,inactive,inactive,inactive
CCn1cc(CN2CCCC(C(=O)Nc3ccc(-c4nc5ccccc5[nH]4)cc3)C2)cn1 (stereo unspecified),26%,8%,-1,100% (active),inactive,inactive,inactive,inactive
CCC(CC)n1c(COC)cc2c3c(N)nc(N)nc3ccc21,0%,71% (active),-4,95% (active),inactive,inactive,inactive,inactive
Nc1c2c(nc3ccc(NC(=O)CCCc4ccccc4)cc13)CCCC2,42%,73% (active),-1,101% (active),inactive,inactive,inactive,inactive
CCN1CCC(N(CCCCCCc2ccc(C(F)(F)F)cc2)C(=O)Cn2c(CCc3cccc(F)c3F)cc(=O)c3ccccc32)CC1,82% (active),32%,-7,88% (active),inactive,inactive,inactive,inactive
COc1ccc2ncc(C#N)c(CCN3CCC(NCc4ccc5c(c4)OCCO5)CC3)c2c1,31%,12%,-4,96% (active),inactive,inactive,inactive,inactive

SMILES,growth inhibition [1],inhibition [2],inhibition [3] [%],growth inhibition [4],outcome [5],outcome [6],outcome [7],outcome [8]
CCCCN(CCCC)CCC(O)C(=Cc1ccc(Cl)cc1Cl)c1ccc(C(F)(F)F)cc1N (stereo unspecified),99% (active),-9%,1,100% (active),inactive,inactive,inactive,inactive
Cc1cccn2c(=O)c3cc(C(=O)NCCN4CCOCC4)c(=N)n(CCc4ccccc4)c3nc12,85% (active),13%,1,100% (active),inactive,inactive,inactive,inactive
O=C(Nc1ccc([N+](=O)[O-])cc1)Nc1cc(C(F)(F)F)ccc1F,46%,8%,-4,89% (active),inactive,inactive,inactive,inactive
CCOc1ccc(Nc2cc(C)nc(Nc3ccc(OCC)cc3)n2)cc1,49%,3%,8,101% (active),inactive,inactive,inactive,inactive
CCN(CC)CCCC(C)N=C(Nc1ccc(C#N)cc1O)Nc1ccccc1Br (stereo unspecified),-2%,4%,2,89% (active),inactive,inactive,inactive,inactive
Cc1c(CC(=O)N(C)C2CCN(CCCCCNC(=O)/C=C/c3ccc(Cl)c(Cl)c3)CC2)sc2ccc(Cl)cc12,9%,93% (active),3,95% (active),inactive,inactive,inactive,inactive
O=C(Nc1ccc(Cl)c(C(F)(F)F)c1)c1ccc(C(=O)Nc2ccc(Cl)c(C(F)(F)F)c2)cc1,27%,9%,-2,88% (active),inactive,inactive,inactive,inactive
Cc1nc(-c2ccc(-c3ccc(C(=O)Nc4ccc(Cl)c(N5CCN(C)CC5)c4)cc3)c(C)c2)no1,47%,23%,4,101% (active),inactive,inactive,inactive,inactive
COC(=O)c1ccc2nc(-c3ccc(/C=C/C(=O)NC4CCN(Cc5ccccc5)CC4)cc3)[nH]c2c1,88% (active),12%,-5,100% (active),inactive,inactive,inactive,inactive
Cc1cc(NCCC(=O)Nc2ccccc2)nc(NCCc2cccs2)n1,20%,26%,0,99% (active),inactive,inactive,inactive,inactive
CC(C)(C)c1ccc(NC(=O)c2ccc(CN3CCCN(Cc4cccc(C#N)c4)CC3)cc2)cc1,12%,54% (active),-5,99% (active),inactive,inactive,inactive,inactive
COc1ccc(Oc2ccccc2CNCC2CCN(CC3CCCCC3)CC2)cc1,28%,34%,-8,85% (active),inactive,inactive,inactive,inactive
O=C(Nc1cccc(CN2CCN(C(=O)c3cccc(F)c3)CC2)c1)c1cccs1,95% (active),17%,1,95% (active),inactive,inactive,inactive,inactive
O=C(Nc1cc(C(F)(F)F)ccc1-n1cncn1)C1(c2ccccc2)CC1,100% (active),11%,3,100% (active),inactive,inactive,inactive,inactive
CN(C)CCCNCc1ccc(-c2ccc(F)c(Cl)c2)o1,69% (active),29%,-7,93% (active),inactive,inactive,inactive,inactive
CCOC(=O)c1cc(C(=O)NCCCCN2CCC(c3cn(C)c4ccccc34)CC2)ccc1-c1ccc(C(F)(F)F)cc1,6%,25%,-3,91% (active),inactive,inactive,inactive,inactive
COc1ccc(C2CCN(CCCCNC(=O)c3ccc(NC(=O)c4ccc(Cl)cc4)cc3)CC2)cc1Cl,75% (active),28%,4,97% (active),inactive,inactive,inactive,inactive
CC(C)CCOc1ccc(NC(=O)c2cccs2)cc1,95% (active),11%,-3,95% (active),inactive,inactive,inactive,inactive
